# Results published in PubChem BioAssay AID1159580 (chemical genetic matrix, 2015).
# “And” between values parts separate entries of the source, which are not always exact repeats. Identical values can stand only once. The campaign covered roughly 5,500 compounds. About 2,000 (36%) were called active. Another 18% or so got no clear call; they are omitted. Some of the results follow. Unmarked numbers belong to inactive results. Rule as the data show it: active = normalized growth mostly below about 0.91 (no sharp cut-off); inconclusive = no clear call, values can overlap the other calls; inactive = mostly above about 0.92.
# Assay: chemical genetic growth profiling, strain panel (AID 1159580);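 also: tested at 20 µM; growth read once vehicle control cultures reached saturation at 30 °C; 1 = growth at the plate median or of vehicle wells; lower values mean less growth of the strain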
# Conditions: S. cerevisiae deletion strains, growth OD
compound,measurement,setting,value
C[C@]12CCC3C(CC[C@]4(O)C[C@@H](O)CC[C@]34C=O)[C@@]1(O)CCC2C1=CC(=O)OC1 (stereo not given in full),normalized growth,"locus YAL021C, strain ccr4, active compounds read low",0.92
same,normalized growth,"locus YAL026C, strain drs2, active compounds read low",0.983
same,normalized growth,"locus YAL030W, strain snc1, active compounds read low",0.975
same,normalized growth,"locus YBL061C, strain skt5, active compounds read low",0.979
same,normalized growth,"locus YBR009C, strain hhf1, active compounds read low",0.967
same,normalized growth,"locus YBR021W, strain FUR4, active compounds read low",1
same,normalized growth,"locus YBR023C, strain chs3, active compounds read low",0.98
same,normalized growth,"locus YBR171W, strain sec66, active compounds read low",0.986
same,normalized growth,"locus YBR229C, strain ROT2, active compounds read low",0.94
same,normalized growth,"locus YBR231C, strain swc5, active compounds read low",0.995
same,normalized growth,"locus YBR279W, strain paf1, active compounds read low",0.986
same,normalized growth,"locus YCL011C, strain gbp2, active compounds read low",0.943
same,normalized growth,"locus YCL016C, strain dcc1, active compounds read low",0.958
same,normalized growth,"locus YCL029C, strain bik1, active compounds read low",0.962
same,normalized growth,"locus YCL069W, strain vba3, active compounds read low",0.981
same,normalized growth,"locus YCR088W, strain abp1, active compounds read low",0.988
same,normalized growth,"locus YDL005C, strain med2, active compounds read low",0.969
same,normalized growth,"locus YDL035C, strain GPR1, active compounds read low",0.964
same,normalized growth,"locus YDL040C, strain nat1, active compounds read low",0.992
same,normalized growth,"locus YDL074C, strain BRE1, active compounds read low",1.01
same,normalized growth,"locus YDL101C, strain DUN1, active compounds read low",0.987
same,normalized growth,"locus YDL185W, strain tfp1, active compounds read low",0.962
same,normalized growth,"locus YDL192W, strain arf1, active compounds read low",0.976
same,normalized growth,"locus YDR001C, strain nth1, active compounds read low",0.967
same,normalized growth,"locus YDR069C, strain doa4, active compounds read low",0.986
same,normalized growth,"locus YDR101C, strain arx1, active compounds read low",0.97
same,normalized growth,"locus YDR137W, strain rgp1, active compounds read low",0.971
same,normalized growth,"locus YDR159W, strain sac3, active compounds read low",1.05
same,normalized growth,"locus YDR162C, strain NBP2, active compounds read low",0.975
same,normalized growth,"locus YDR195W, strain ref2",1.01
same,normalized growth,"locus YDR297W, strain sur2, active compounds read low",0.994
same,normalized growth,"locus YDR318W, strain mcm21, active compounds read low",0.98
same,normalized growth,"locus YDR334W, strain swr1, active compounds read low",0.978
same,normalized growth,"locus YDR335W, strain msn5, active compounds read low",0.989
same,normalized growth,"locus YDR388W, active compounds read low",0.982
same,normalized growth,"locus YDR392W, strain spt3, active compounds read low",0.889
same,normalized growth,"locus YDR502C, strain sam2, active compounds read low",0.99
same,normalized growth,"locus YEL003W, strain gim4, active compounds read low",0.991
same,normalized growth,"locus YEL037C, strain rad23, active compounds read low",0.979
same,normalized growth,"locus YEL061C, strain CIN8 (second series), active compounds read low",0.984
same,normalized growth,"locus YEL061C, strain CIN8, active compounds read low",0.986
same,normalized growth,"locus YER015W, strain faa2, active compounds read low",0.922 (active)
same,normalized growth,"locus YER016W, strain bim1, active compounds read low",0.991
same,normalized growth,"locus YER110C, active compounds read low",0.98
same,normalized growth,"locus YER111C, strain swi4, active compounds read low",1.02
same,normalized growth,"locus YER155C, strain BEM2 (second series), active compounds read low",1.06
same,normalized growth,"locus YER155C, strain BEM2, active compounds read low",0.994
same,normalized growth,"locus YER167W, strain BCK2, active compounds read low",0.984
same,normalized growth,"locus YFR010W, strain ubp6, active compounds read low",0.982
same,normalized growth,"locus YGL078C, strain dbp3, active compounds read low",0.996
same,normalized growth,"locus YGL086W, strain mad1, active compounds read low",0.992
same,normalized growth,"locus YGL167C, strain pmr1, active compounds read low",0.965
same,normalized growth,"locus YGL173C, strain kem1, active compounds read low",0.994
same,normalized growth,"locus YGL227W, strain vid30, active compounds read low",0.998
same,normalized growth,"locus YGL240W, strain doc1, active compounds read low",1.03
same,normalized growth,"locus YGL248W, strain PDE1, active compounds read low",1
same,normalized growth,"locus YGL253W, strain hxk2, active compounds read low",0.985
same,normalized growth,"locus YGR135W, strain pre9, active compounds read low",0.975
same,normalized growth,"locus YGR229C, strain SMI1, active compounds read low",0.991
same,normalized growth,"locus YGR252W, strain gcn5, active compounds read low",0.988
same,normalized growth,"locus YHR013C, strain ard1, active compounds read low",0.953
same,normalized growth,"locus YHR027C, strain rpn1, active compounds read low",0.973
same,normalized growth,"locus YHR030C, strain SLT2, active compounds read low",0.991 and 0.995
same,normalized growth,"locus YHR079C, strain IRE1 (second series), active compounds read low",0.98
same,normalized growth,"locus YHR079C, strain IRE1, active compounds read low",0.988
same,normalized growth,"locus YHR094C, strain hxt1, active compounds read low",0.976
same,normalized growth,"locus YHR129C, strain ARP1, active compounds read low",0.989
same,normalized growth,"locus YHR142W, strain chs7, active compounds read low",0.971
same,normalized growth,"locus YHR200W, strain rpn10, active compounds read low",0.964
same,normalized growth,"locus YIL066C, strain RNR3, active compounds read low",0.95
same,normalized growth,"locus YIL073C, strain SPO22, active compounds read low",0.958
same,normalized growth,"locus YIL125W, strain kgd1, active compounds read low",0.969
same,normalized growth,"locus YIR030C, strain dcg1, active compounds read low",0.975
same,normalized growth,"locus YJL092W, strain hpr5, active compounds read low",0.97
same,normalized growth,"locus YJL095W, strain BCK1 (second series), active compounds read low",0.98
same,normalized growth,"locus YJL095W, strain BCK1, active compounds read low",1.05 and 1.01
same,normalized growth,"locus YJL115W, strain asf1, active compounds read low",0.968
same,normalized growth,"locus YJL129C, strain trk1, active compounds read low",0.999
same,normalized growth,"locus YJL134W, strain LCB3, active compounds read low",0.98
same,normalized growth,"locus YJL154C, strain vps35, active compounds read low",0.984
same,normalized growth,"locus YJL164C, strain tpk1, active compounds read low",0.933
same,normalized growth,"locus YJL166W, strain qcr8, active compounds read low",1
same,normalized growth,"locus YJL168C, strain set2, active compounds read low",0.982
same,normalized growth,"locus YJL187C, strain SWE1 (second series), active compounds read low",1.01
same,normalized growth,"locus YJR043C, strain POL32, active compounds read low",0.964
